Among the data in ChEMBL document CHEMBL1961873, “Compounds: GSK PKIS; Assays: Nanosyn kinase panel” (2012) are inhibition values, retold here.

Experiment [1] has as its target Fibroblast growth factor receptor 4 (Homo sapiens) (UniProt P22455). As to conditions: at 1 µM.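 Also: reported figure is the averaged percent inhibition of FGFR4, from the GSK PKIS kinase screening panel.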
Experiment [2] deals with Tyrosine-protein kinase Fgr (Homo sapiens) (UniProt P09769). The settings on record: at 0.1 µM.
Experiment [3] shares this target. The settings on record: at 1 µM.
Experiment [4] concerns the target Vascular endothelial growth factor receptor 1 (Homo sapiens) (UniProt P17948). The settings on record: at 0.1 µM.
The target is the same in experiment [5]. As to conditions: at 1 µM.
Experiment [6] addresses Receptor-type tyrosine-protein kinase FLT3 (Homo sapiens) (UniProt P36888). The settings on record: at 0.1 µM.
Experiment [7] shares this target. The settings on record: at 1 µM.
Experiment [8] has as its system T1, Receptor-type tyrosine-protein kinase FLT3 (Homo sapiens), P36888 [D835Y].
T1 sequence (whole entry): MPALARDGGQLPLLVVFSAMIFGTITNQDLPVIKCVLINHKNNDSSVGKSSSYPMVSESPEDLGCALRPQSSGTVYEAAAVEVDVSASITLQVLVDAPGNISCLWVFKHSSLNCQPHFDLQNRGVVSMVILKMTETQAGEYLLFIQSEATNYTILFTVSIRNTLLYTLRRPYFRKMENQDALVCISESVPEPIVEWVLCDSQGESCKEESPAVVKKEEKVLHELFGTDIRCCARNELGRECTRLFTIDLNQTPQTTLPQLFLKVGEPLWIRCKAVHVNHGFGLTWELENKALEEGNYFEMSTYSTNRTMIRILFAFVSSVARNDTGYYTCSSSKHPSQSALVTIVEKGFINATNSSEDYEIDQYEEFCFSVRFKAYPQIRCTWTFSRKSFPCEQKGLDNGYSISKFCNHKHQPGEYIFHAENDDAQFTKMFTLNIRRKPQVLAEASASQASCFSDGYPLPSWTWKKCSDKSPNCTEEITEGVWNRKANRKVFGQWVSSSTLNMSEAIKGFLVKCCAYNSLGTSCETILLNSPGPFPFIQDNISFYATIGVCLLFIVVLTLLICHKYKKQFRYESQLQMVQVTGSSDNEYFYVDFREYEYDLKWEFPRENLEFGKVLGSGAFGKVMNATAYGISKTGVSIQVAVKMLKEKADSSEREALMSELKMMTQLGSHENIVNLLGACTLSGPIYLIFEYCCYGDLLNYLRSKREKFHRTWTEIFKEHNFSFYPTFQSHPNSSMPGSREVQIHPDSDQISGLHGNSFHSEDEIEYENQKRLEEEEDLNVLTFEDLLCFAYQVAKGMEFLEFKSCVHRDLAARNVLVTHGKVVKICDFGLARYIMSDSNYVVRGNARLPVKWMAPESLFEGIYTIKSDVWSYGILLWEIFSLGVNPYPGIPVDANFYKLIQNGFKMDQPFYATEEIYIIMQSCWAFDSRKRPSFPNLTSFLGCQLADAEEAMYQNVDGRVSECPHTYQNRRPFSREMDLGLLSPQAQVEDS
As to conditions: at 0.1 µM.

Experiment [9] has as its target Non-receptor tyrosine-protein kinase TYK2 (Homo sapiens) (UniProt P29597). As to conditions: at 1 µM.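 Also: values are mean percent inhibition of TYK2 kinase.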
The target of experiment [10] is T2, Tyrosine-protein kinase receptor TYRO3 (Homo sapiens) (UniProt Q06418).
T2 sequence (whole entry): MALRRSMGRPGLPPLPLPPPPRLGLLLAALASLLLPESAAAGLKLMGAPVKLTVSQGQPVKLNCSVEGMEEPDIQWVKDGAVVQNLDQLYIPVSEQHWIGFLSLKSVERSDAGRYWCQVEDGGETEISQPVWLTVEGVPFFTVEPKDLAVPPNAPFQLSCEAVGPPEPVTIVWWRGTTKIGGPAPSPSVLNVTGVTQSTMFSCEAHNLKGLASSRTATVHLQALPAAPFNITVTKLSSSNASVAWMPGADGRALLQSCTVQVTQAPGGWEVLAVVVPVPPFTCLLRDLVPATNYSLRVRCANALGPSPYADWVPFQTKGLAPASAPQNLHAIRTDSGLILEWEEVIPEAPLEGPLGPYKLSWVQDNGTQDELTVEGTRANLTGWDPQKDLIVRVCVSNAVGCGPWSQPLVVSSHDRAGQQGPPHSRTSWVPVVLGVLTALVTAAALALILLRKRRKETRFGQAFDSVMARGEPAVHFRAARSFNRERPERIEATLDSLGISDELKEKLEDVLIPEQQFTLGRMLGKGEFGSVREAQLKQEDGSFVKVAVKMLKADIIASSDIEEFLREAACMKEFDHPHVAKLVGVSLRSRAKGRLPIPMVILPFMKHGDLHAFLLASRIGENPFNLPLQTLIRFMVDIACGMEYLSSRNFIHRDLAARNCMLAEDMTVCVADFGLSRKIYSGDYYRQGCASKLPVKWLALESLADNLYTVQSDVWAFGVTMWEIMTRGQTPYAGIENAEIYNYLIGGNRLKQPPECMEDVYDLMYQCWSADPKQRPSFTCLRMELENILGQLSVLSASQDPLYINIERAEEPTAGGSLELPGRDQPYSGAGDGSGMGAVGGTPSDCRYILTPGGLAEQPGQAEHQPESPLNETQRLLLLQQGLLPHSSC
As to conditions: at 0.1 µM.

Experiment [11] addresses T2, Tyrosine-protein kinase receptor TYRO3 (Homo sapiens). The settings on record: at 1 µM.
In experiment [12] the target is Tyrosine-protein kinase Yes (Homo sapiens) (UniProt P07947). As to conditions: at 0.1 µM.
For experiment [13] the target is unchanged. As to conditions: at 1 µM.
Experiment [14] concerns the target T3, Tyrosine-protein kinase ZAP-70 (Homo sapiens) (UniProt P43403).
T3 sequence (whole entry): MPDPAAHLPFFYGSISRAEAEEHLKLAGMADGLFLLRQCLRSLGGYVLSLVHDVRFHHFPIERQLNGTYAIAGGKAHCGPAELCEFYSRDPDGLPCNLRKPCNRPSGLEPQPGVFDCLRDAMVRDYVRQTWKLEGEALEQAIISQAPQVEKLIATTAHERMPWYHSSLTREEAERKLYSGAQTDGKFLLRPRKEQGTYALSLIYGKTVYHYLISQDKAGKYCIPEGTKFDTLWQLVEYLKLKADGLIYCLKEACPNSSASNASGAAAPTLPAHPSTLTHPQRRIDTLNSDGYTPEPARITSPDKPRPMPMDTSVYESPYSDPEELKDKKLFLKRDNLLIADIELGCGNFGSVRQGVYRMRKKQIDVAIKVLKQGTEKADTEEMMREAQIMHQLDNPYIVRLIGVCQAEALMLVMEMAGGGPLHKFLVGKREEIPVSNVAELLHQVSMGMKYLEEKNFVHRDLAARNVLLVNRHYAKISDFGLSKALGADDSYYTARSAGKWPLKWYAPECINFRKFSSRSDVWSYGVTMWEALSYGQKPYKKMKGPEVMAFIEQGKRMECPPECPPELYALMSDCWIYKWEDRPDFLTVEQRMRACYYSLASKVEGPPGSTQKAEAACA
As to conditions: at 0.1 µM.

Experiment [15] has as its target T3, Tyrosine-protein kinase ZAP-70 (Homo sapiens). The settings on record: at 1 µM.
In experiment [16] the target is Serine/threonine-protein kinase B-raf (Homo sapiens) (UniProt P15056). The settings on record: at 0.1 µM.
For experiment [17] the target is unchanged. As to conditions: at 1 µM.
Experiment [18] deals with Serine/threonine-protein kinase B-raf (Homo sapiens), P15056 [V600E]. As to conditions: at 0.1 µM.
For experiment [19] the test system is unchanged. As to conditions: at 1 µM.
In experiment [20] the target is RAF proto-oncogene serine/threonine-protein kinase (Homo sapiens) (UniProt P04049). The settings on record: at 0.1 µM.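 Also: values are mean CRAF kinase inhibition from profiling of the GSK Published Kinase Inhibitor Set.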
RAF proto-oncogene serine/threonine-protein kinase (Homo sapiens), sequence (P04049 whole entry): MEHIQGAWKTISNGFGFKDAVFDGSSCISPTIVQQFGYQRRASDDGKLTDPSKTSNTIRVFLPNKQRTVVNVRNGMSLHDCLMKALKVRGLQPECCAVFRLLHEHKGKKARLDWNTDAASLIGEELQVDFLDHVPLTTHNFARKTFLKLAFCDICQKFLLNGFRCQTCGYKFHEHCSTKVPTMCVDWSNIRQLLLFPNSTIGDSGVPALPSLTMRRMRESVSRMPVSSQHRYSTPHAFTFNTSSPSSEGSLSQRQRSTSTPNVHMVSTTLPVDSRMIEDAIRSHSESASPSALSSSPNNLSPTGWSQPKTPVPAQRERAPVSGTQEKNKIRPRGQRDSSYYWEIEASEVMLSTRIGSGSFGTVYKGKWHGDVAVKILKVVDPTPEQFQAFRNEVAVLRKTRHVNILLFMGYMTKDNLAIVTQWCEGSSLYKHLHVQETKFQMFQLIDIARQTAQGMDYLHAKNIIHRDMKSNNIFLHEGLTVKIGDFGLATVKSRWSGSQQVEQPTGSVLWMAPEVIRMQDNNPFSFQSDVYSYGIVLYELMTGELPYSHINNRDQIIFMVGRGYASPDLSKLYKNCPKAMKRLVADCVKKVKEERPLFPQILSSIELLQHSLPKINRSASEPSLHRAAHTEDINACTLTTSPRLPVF

Fibroblast growth factor receptor 4 (Homo sapiens), sequence (P22455 22-802 limits assumed): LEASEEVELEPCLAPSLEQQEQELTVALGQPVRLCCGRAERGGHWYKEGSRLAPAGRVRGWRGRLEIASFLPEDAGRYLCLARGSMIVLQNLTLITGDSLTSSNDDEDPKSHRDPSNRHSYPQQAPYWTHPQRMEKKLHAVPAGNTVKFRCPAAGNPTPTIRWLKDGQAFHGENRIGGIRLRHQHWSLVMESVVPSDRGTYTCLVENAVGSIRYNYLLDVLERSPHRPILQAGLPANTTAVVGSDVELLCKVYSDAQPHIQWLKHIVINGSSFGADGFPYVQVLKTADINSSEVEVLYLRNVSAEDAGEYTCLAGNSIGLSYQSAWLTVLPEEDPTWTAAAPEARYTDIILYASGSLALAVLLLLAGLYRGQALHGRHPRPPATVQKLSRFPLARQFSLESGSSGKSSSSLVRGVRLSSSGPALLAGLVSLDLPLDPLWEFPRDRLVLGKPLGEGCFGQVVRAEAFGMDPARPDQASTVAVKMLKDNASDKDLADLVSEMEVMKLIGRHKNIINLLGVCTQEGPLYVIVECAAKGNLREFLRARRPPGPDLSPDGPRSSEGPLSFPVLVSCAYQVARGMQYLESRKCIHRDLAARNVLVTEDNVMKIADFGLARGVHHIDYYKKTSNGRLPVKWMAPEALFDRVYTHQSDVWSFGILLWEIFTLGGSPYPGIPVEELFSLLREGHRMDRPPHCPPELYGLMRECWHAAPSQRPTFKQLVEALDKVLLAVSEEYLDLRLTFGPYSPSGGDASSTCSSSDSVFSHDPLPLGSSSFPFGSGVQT
Tyrosine-protein kinase Fgr (Homo sapiens), sequence (P09769 2-529 limits assumed): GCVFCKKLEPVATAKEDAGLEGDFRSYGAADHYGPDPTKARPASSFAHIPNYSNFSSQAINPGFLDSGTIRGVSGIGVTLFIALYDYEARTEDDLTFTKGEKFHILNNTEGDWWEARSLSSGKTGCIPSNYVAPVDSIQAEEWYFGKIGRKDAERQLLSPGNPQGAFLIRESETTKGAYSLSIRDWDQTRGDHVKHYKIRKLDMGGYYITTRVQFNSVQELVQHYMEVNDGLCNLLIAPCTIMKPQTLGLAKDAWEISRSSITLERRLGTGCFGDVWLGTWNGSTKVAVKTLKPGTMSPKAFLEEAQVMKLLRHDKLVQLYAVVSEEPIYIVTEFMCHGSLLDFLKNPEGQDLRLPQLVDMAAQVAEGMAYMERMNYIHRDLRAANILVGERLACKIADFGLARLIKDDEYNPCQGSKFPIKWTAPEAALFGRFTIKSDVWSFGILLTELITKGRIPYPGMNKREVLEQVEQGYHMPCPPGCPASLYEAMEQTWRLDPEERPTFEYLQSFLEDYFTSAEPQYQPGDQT
Vascular endothelial growth factor receptor 1 (Homo sapiens), sequence (P17948 whole entry): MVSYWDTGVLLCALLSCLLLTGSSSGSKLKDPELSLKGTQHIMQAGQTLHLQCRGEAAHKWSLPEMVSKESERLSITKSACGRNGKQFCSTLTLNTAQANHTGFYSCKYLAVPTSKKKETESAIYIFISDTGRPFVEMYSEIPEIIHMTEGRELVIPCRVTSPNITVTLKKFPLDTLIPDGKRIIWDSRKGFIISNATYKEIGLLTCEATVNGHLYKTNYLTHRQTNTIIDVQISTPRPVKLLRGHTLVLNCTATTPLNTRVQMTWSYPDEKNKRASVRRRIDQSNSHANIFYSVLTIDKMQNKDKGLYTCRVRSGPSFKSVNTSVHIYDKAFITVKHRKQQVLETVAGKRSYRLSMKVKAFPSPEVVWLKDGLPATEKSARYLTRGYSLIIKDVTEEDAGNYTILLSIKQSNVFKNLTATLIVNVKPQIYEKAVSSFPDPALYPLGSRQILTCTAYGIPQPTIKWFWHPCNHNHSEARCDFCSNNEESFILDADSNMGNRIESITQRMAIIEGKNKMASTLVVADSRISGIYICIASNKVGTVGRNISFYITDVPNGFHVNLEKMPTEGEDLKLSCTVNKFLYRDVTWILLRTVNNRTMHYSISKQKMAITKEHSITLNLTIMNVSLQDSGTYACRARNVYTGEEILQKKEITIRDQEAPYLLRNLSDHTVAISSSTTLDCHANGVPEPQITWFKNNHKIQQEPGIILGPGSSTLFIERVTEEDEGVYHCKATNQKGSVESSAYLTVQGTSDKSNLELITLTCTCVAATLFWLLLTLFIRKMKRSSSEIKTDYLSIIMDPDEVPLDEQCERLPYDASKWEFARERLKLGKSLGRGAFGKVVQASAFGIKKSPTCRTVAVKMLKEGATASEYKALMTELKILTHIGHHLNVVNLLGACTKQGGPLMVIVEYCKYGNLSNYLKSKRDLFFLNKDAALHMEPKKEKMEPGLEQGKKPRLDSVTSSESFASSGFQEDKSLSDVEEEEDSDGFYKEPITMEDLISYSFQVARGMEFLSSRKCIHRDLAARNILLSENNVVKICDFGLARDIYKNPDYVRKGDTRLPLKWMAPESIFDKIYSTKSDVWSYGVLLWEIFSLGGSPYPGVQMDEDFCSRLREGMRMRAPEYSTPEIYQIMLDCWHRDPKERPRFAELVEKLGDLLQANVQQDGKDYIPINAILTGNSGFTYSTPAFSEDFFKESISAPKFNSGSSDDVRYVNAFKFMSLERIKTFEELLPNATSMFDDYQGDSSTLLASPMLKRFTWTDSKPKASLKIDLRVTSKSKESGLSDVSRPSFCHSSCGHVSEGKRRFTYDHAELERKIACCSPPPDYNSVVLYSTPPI
Serine/threonine-protein kinase B-raf (Homo sapiens), P15056 [V600E], sequence (P15056 whole entry V600E): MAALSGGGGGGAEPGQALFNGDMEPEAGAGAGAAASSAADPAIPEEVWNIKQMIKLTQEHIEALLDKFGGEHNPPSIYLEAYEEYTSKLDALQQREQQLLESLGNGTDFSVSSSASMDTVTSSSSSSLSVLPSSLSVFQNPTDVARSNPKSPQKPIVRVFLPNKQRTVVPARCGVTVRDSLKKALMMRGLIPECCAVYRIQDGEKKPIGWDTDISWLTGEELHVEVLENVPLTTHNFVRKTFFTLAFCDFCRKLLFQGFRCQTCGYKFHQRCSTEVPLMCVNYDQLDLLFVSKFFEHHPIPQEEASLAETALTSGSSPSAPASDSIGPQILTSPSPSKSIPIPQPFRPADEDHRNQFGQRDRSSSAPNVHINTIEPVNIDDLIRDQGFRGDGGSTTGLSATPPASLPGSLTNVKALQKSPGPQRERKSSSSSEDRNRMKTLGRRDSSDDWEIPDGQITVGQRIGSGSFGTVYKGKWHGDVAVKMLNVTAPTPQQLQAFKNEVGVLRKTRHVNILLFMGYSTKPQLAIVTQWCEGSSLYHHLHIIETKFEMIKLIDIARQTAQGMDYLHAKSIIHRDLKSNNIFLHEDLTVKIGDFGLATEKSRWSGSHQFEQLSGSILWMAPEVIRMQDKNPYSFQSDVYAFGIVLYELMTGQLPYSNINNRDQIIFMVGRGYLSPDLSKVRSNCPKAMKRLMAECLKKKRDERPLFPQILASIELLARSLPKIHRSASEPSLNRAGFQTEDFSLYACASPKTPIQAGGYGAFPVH
Serine/threonine-protein kinase B-raf (Homo sapiens), sequence (P15056 whole entry): as the sequence (P15056 whole entry V600E) above, with E600V counted along it
Tyrosine-protein kinase Yes (Homo sapiens), sequence (P07947 2-543 limits assumed): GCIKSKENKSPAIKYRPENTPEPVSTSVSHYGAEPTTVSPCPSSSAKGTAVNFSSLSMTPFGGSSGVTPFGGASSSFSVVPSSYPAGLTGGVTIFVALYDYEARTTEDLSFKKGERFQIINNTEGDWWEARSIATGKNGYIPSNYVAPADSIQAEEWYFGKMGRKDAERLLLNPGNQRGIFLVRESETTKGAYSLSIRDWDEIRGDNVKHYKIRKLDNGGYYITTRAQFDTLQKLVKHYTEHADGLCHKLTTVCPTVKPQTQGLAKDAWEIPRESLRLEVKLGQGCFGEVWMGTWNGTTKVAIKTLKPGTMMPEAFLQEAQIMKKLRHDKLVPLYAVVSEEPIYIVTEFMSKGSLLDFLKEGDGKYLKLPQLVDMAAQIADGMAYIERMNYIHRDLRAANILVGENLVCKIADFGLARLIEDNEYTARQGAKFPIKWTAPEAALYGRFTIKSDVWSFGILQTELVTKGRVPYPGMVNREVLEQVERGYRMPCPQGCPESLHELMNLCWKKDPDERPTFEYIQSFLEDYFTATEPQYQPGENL

The term inhibition denotes the relative decrease from the control value, in per cent. On to `CCS(=O)(=O)c1ccc(OC)c(Nc2ncc(-c3cccc(C(C)=O)c3)o2)c1`, for which the inhibition in experiment [1] was 3.95%; in [2] it was 13.2%; in experiment [3], 44.4%; in experiment [4], 3.88%; in [5], 17.2%; in experiment [6], 19.1%. Moreover, the inhibition in [7] was 69.8%; in [8], 55.7%; in [9], -1.19%; in experiment [10], 5.67%; in experiment [11], 24.1%; in experiment [12], 18.6%. The inhibition in [13] was determined as 65.9%; in experiment [14], 2.04%; in experiment [15], 1.3%; in experiment [16] it was 3.62%; in experiment [17], 6.17%; in [18], 3.41%. The inhibition in [19] amounted to 5.84%; in [20], 5.57%.
With `CC1=C(C(=O)Nc2ccc3[nH]ncc3c2)C(c2ccc(F)cc2)N=C(c2ccc(C(F)(F)F)nc2)N1` (stereo not given), the inhibition in [1] is 4.41%; in experiment [2], 1.36%; in experiment [3], 7.33%; in experiment [4], 2.08%; in experiment [5], 3.96%; in experiment [6], -0.83%. The inhibition in [7] was 4.45%; in [8], -1.1%; in experiment [9] it was -2.96%; in experiment [10] it was 2.47%; in experiment [11], 3.3%; in experiment [12], 1.26%. Besides, the inhibition in experiment [13] worked out at 4.23%; in experiment [14] it was 2.61%; in [15] it was 1.68%; in [16] it was 1.92%; in experiment [17] it was 5.6%; in experiment [18] it was 1.17%. In addition, the inhibition in experiment [19] was 6.02%; in experiment [20], 1.11%.
Regarding `Cc1ccc(-c2cc3c(NC(=O)C4CC4)ncnc3o2)cc1`, the inhibition was 1.04% in experiment [1]; 2.06% in experiment [2]; 13.3% in [3]; 2.75% in experiment [4]; 3.26% in [5]; 2.89% in experiment [6]. Moreover, the inhibition in experiment [7] was 3.69%; in [8], 0.76%; in experiment [9], -1.62%; in experiment [10], 9.35%; in [11], 47.8%; in experiment [12], 6%. In addition, the inhibition in experiment [13] stood at 23.7%; in experiment [14] it was 1.07%; in experiment [15], 3.18%; in [16], 4.57%; in [17], 4.6%; in [18], 4.47%. Also, the figures for the inhibition in [19] and in experiment [20] were 4.89% and -0.84%, respectively.
For `O=C(O[C@H]1CN[C@H](C#Cc2cc3ncnc(Nc4ccc5c(cnn5Cc5ccccc5)c4)c3s2)C1)N1CCOCC1`, the inhibition in experiment [1] is 0.38%; in experiment [2] it was 2.54%; in experiment [3], 11.2%; in [4] it was -2.71%; in [5], 0.04%; in experiment [6] it was -2.76%. In addition, the inhibition is -3.41% in experiment [7]; -5.14% in experiment [8]; 1.01% in [9]; -0.42% in [10]; 1.4% in [11]; 1.73% in [12]. The inhibition in experiment [13] was 23.1%; in experiment [14], -4.53%; in [15], 2.2%; in experiment [16], -0.55%; in [17], -2.69%; in [18], -0.19%. Besides, the inhibition in experiment [19] is -0.28%; in experiment [20], -0.85%.
For `Cc1cc(O)cc(C)c1/C=C/c1cncc(C(N)=O)c1`, the inhibition came to 0.95% in [1]; 5.81% in experiment [2]; 38.1% in experiment [3]; 1.23% in [4]; 4.11% in experiment [5]; 1.9% in experiment [6]. Moreover, the inhibition in experiment [7] was 2.11%; in [8], -5.07%; in [9] it was -0.58%; in experiment [10], 2.41%; in experiment [11], 6.32%; in experiment [12], 6.53%. The inhibition in experiment [13] is 32.2%; in [14], 2.11%; in [15] it was 2.46%; in experiment [16] it was 4.77%; in [17], 11.2%; in experiment [18], 3.8%. Also, the inhibition in [19] is 8.78%; in experiment [20] it was -1.23%.
On to `CS(=O)(=O)Nc1ccc(-c2cc(-c3ccccc3)cc(C(N)=O)c2N)cc1`, for which the inhibition in experiment [1] is 1.17%; in experiment [2] it was -1.31%; in experiment [3], 1.01%; in experiment [4], 1.22%; in experiment [5] it was 1.42%; in experiment [6], 6%. The inhibition in [7] is 4.94%; in experiment [8] it was -2.16%; in [9], -2.96%; in experiment [10] it was 0.01%; in experiment [11], 0.42%; in experiment [12] it was 0.79%. Besides, the inhibition was 4.67% in [13]; -2.43% in [14]; -3.4% in [15]; 2.34% in experiment [16]; 3.97% in experiment [17]; 2.93% in experiment [18]. Further, the values for the inhibition in experiment [19] and in experiment [20] were 3.58% and -0.86%, respectively.
